Out of some 5,500 compounds screened, about 2,000 (36%) were called active. Not shown: some 18% with an inconclusive outcome. No stated cut-off is given here; in the data, active means normalized growth mostly below about 0.91 (no sharp cut-off); inconclusive means no clear call, values can overlap the other calls; inactive means mostly above about 0.92. The list shows a part of the results.
Assay: chemical genetic growth profiling, strain panel (AID 1159580);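 further: tested at 20 µM; growth read once vehicle control cultures reached saturation at 30 °C; 1 = growth at the plate median or of vehicle wells; lower values mean less growth of the strain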
Settings: growth OD

Measured: normalized growth

Oc1c(I)cc(I)c2cccnc12
inactive: S. cerevisiae deletion strains, locus YOL012C, strain htz1 0.333
active: S. cerevisiae deletion strains, locus YJL187C, strain SWE1, active compounds read low 0.0737 | S. cerevisiae deletion strains, locus YJR043C, strain POL32, active compounds read low 0.08 | S. cerevisiae deletion strains, locus YJR066W, strain TOR1, active compounds read low 0.106 | S. cerevisiae deletion strains, locus YKL009W, strain mrt4, active compounds read low 0.274 | S. cerevisiae deletion strains, locus YKL068W, active compounds read low 0.479 | S. cerevisiae deletion strains, locus YKL085W, strain MDH1 (second series), active compounds read low 0.253 | S. cerevisiae deletion strains, locus YKL085W, strain MDH1, active compounds read low 0.253 | S. cerevisiae deletion strains, locus YKL160W, strain elf1, active compounds read low 0.0775 | S. cerevisiae deletion strains, locus YKL190W, strain CNB1, active compounds read low 0.0667 | S. cerevisiae deletion strains, locus YKR001C, strain vps1, active compounds read low 0.1 | S. cerevisiae deletion strains, locus YKR026C, strain gcn3, active compounds read low 0.0967 | S. cerevisiae deletion strains, locus YKR091W, strain srl3, active compounds read low 0.129 | S. cerevisiae deletion strains, locus YLL001W, strain dnm1, active compounds read low 0.085 | S. cerevisiae deletion strains, locus YLL026W, active compounds read low 0.652 | S. cerevisiae deletion strains, locus YLL041C, strain sdh2, active compounds read low 0.083 | S. cerevisiae deletion strains, locus YLR027C, strain aat2, active compounds read low 0.0875 | S. cerevisiae deletion strains, locus YLR039C, strain RIC1, active compounds read low 0.156 | S. cerevisiae deletion strains, locus YLR058C, strain SHM2, active compounds read low 0.0693 | S. cerevisiae deletion strains, locus YLR102C, strain apc9, active compounds read low 0.0939 | S. cerevisiae deletion strains, locus YLR113W, strain HOG1, active compounds read low 0.128 | S. cerevisiae deletion strains, locus YLR221C, strain rsa3, active compounds read low 0.118 | S. cerevisiae deletion strains, locus YLR258W, strain gsy2, active compounds read low 0.0729 | S. cerevisiae deletion strains, locus YLR262C, strain YPT6 (second series), active compounds read low 0.109 | S. cerevisiae deletion strains, locus YLR262C, strain YPT6, active compounds read low 0.184 | S. cerevisiae deletion strains, locus YLR268W, strain sec22, active compounds read low 0.104 | S. cerevisiae deletion strains, locus YLR320W, strain mms22, active compounds read low 0.111 | S. cerevisiae deletion strains, locus YLR330W, strain CHS5, active compounds read low 0.0767 | S. cerevisiae deletion strains, locus YLR342W, strain FKS1 (second series), active compounds read low 0.0828 | S. cerevisiae deletion strains, locus YLR342W, strain FKS1, active compounds read low 0.0814 | S. cerevisiae deletion strains, locus YLR357W, strain rsc2, active compounds read low 0.178 | S. cerevisiae deletion strains, locus YLR370C, strain arc18, active compounds read low 0.0851 | S. cerevisiae deletion strains, locus YLR371W, strain rom2, active compounds read low 0.137 | S. cerevisiae deletion strains, locus YLR384C, strain iki3, active compounds read low 0.0849 | S. cerevisiae deletion strains, locus YLR418C, strain cdc73, active compounds read low 0.16 | S. cerevisiae deletion strains, locus YML016C, strain PPZ1, active compounds read low 0.0635 | S. cerevisiae deletion strains, locus YML032C, strain rad52, active compounds read low 0.115 | S. cerevisiae deletion strains, locus YML120C, strain ndi1, active compounds read low 0.0935 | S. cerevisiae deletion strains, locus YML124C, strain tub3, active compounds read low 0.0977 | S. cerevisiae deletion strains, locus YMR058W, strain fet3, active compounds read low 0.0746 | S. cerevisiae deletion strains, locus YMR078C, strain ctf18, active compounds read low 0.11 | S. cerevisiae deletion strains, locus YMR125W, strain sto1, active compounds read low 0.112 | S. cerevisiae deletion strains, locus YMR129W, active compounds read low 0.256 | S. cerevisiae deletion strains, locus YMR205C, strain PFK2, active compounds read low 0.108 | S. cerevisiae deletion strains, locus YMR223W, strain ubp8, active compounds read low 0.108 | S. cerevisiae deletion strains, locus YMR231W, strain pep5, active compounds read low 0.105 | S. cerevisiae deletion strains, locus YMR307W, strain GAS1, active compounds read low 0.145 | S. cerevisiae deletion strains, locus YNL067W, strain RPL9B, active compounds read low 0.0655 | S. cerevisiae deletion strains, locus YNL071W, strain lat1, active compounds read low 0.236 | S. cerevisiae deletion strains, locus YNL183C, strain NPR1, active compounds read low 0.103 | S. cerevisiae deletion strains, locus YNL209W, strain ssb2, active compounds read low 0.0737 | S. cerevisiae deletion strains, locus YNL233W, strain BNI4, active compounds read low 0.073 | S. cerevisiae deletion strains, locus YNL248C, strain rpa49, active compounds read low 0.11 | S. cerevisiae deletion strains, locus YNL250W, strain rad50, active compounds read low 0.0949 | S. cerevisiae deletion strains, locus YNL271C, strain bni1, active compounds read low 0.177 | S. cerevisiae deletion strains, locus YNL298W, strain CLA4, active compounds read low 0.271 | S. cerevisiae deletion strains, locus YNL307C, strain MCK1, active compounds read low 0.115 | S. cerevisiae deletion strains, locus YNL322C, strain KRE1 (second series), active compounds read low 0.128 | S. cerevisiae deletion strains, locus YNL322C, strain KRE1, active compounds read low 0.0647 | S. cerevisiae deletion strains, locus YNR049C, strain mso1, active compounds read low 0.0812 | S. cerevisiae deletion strains, locus YNR052C, strain pop2, active compounds read low 0.0966 | S. cerevisiae deletion strains, locus YOL147C, strain pex11, active compounds read low 0.0953 | S. cerevisiae deletion strains, locus YOR001W, strain rrp6, active compounds read low 0.21 | S. cerevisiae deletion strains, locus YOR061W, strain CKA2, active compounds read low 0.0666 | S. cerevisiae deletion strains, locus YOR069W, strain VPS5, active compounds read low 0.0731 | S. cerevisiae deletion strains, locus YOR070C, strain gyp1, active compounds read low 0.575 | S. cerevisiae deletion strains, locus YOR080W, strain dia2, active compounds read low 0.09 | S. cerevisiae deletion strains, locus YOR083W, strain WHI5, active compounds read low 0.112 | S. cerevisiae deletion strains, locus YOR106W, strain vam3, active compounds read low 0.0906 | S. cerevisiae deletion strains, locus YOR136W, strain idh2, active compounds read low 0.156 | S. cerevisiae deletion strains, locus YOR144C, strain elg1, active compounds read low 0.0898 | S. cerevisiae deletion strains, locus YOR184W, strain ser1, active compounds read low 0.133 | S. cerevisiae deletion strains, locus YOR231W, strain MKK1, active compounds read low 0.14 | S. cerevisiae deletion strains, locus YOR265W, strain rbl2, active compounds read low 0.0593 | S. cerevisiae deletion strains, locus YOR270C, strain vph1, active compounds read low 0.129 | S. cerevisiae deletion strains, locus YOR290C, strain snf2, active compounds read low 0.0939 | S. cerevisiae deletion strains, locus YOR316C, strain cot1, active compounds read low 0.0886 | S. cerevisiae deletion strains, locus YPL051W, strain arl3, active compounds read low 0.0895 | S. cerevisiae deletion strains, locus YPL078C, strain atp4, active compounds read low 0.0936 | S. cerevisiae deletion strains, locus YPL106C, strain sse1, active compounds read low 0.16 | S. cerevisiae deletion strains, locus YPL240C, strain hsp82, active compounds read low 0.0764 | S. cerevisiae deletion strains, locus YPL256C, strain CLN2, active compounds read low 0.15 | S. cerevisiae deletion strains, locus YPR119W, strain clb2, active compounds read low 0.0998 | S. cerevisiae deletion strains, locus YPR141C, strain kar3, active compounds read low 0.235 | S. cerevisiae deletion strains, locus YPR163C, strain tif3, active compounds read low 0.107 | S. cerevisiae deletion strains, locus YPR167C, strain met16, active compounds read low 0.103 | S. cerevisiae deletion strains, strain wtn01, active compounds read low 0.116 | S. cerevisiae strains, strain wild type, active compounds read low 0.0715

Reference: PubChem BioAssay AID1159580 (chemical genetic matrix, 2015)
